# According to the supplement of paper PMC10338343:
# ± gives the standard deviation. The full ranking holds about 3,000 sequences; the median of “pre-steady-state target cleavage rate” is about 0.0079, and the highest 2% start at about 0.2. The sample as a whole holds a higher share of the highest values than the screen did.
# System: MILI (PIWIL2) piRISC loaded with piRNA #2 (26 nt)
# Assay: pre-steady-state target cleavage rate (min^-1); MIWI and MILI are mouse PIWI proteins and EfPiwi is from a freshwater sponge; tags in brackets are library labels; higher = faster piRNA-guided slicing of the target
# Settings: guide: piRNA #2 5'p-UUAGGUAACCCAGUAGAUCCAGAGGA; auxiliary factor: 500 nM mouse GTSF1
# Method: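 Cleave-'n-Seq: a library of target RNAs (target site embedded in constant flanks, ACAGCATTCCGCGTTAGTGATATCCG... 5' flank; DNA-blocked outside the site) at 0.1 nM was incubated with 1 nM active mouse MILI or MIWI piRISC (synthetic 5'-monophosphorylated piRNA guide) with or without 500 nM mouse GTSF1 at 33 °C for 1 min to 16 h. Uncleaved targets were sequenced and normalised to non-target controls, and the pooled three trials were fitted to a burst-and-steady-state model to give the pre-steady-state cleavage rate (min^-1; k3 is constrained to at most 1e-4). Sequence is the target site only; target names encode pairing extent (gX:gY) and contiguous / 1-mismatch / 2-mismatch / bulge geometry. Fits with R² ≤ 0 are excluded.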
row,Sequence,pre-steady-state target cleavage rate
1,CUUAUCCUCUGGAUCUACUGGGUUACCUCAA,0.0973 ± 0.019
2,CUUAUCCUCUGGAUCUACUGGGUUUACCUAA,0.107 ± 0.023
3,CUUAAGGAGUGGAUCUACAGGGUUUCCUAA,0.056 ± 0.012
4,CUUAUCCUCUGGUUCUACUGCGUUACCUAA,0.0261 ± 0.0078
5,CUUAAGGUCUGGAUCUACAGGGUUAGCUAA,0.0446 ± 0.012
6,CUUAAGGUGUGGAUCAACUGGGUUACCUAA,0.014 ± 0.0076
7,CUUAACCUCUGGAUCUACUGGGUUAACCUAA,0.115 ± 0.024
8,CUUAAGCUGUGGUUCUACUGGGUUACCUAA,0.0437 ± 0.014
9,CUUAAGCUCAGGAUCAACUGGGUUACCUAA,0.0432 ± 0.014
10,CUUAAGCUCUCGAUCUACUGGGUUACCUAA,0.113 ± 0.019
11,CUUAACCUCUGGUUCUACUGGGUUACCAAA,0.134 ± 0.037
12,CUUAUCCUCUGGAUCUUCUGGGUUUCCUAA,0.258 ± 0.088
13,CUUAAGCUCUGGAUCUACUGGGUUACGUAA,0.0464 ± 0.011
14,CUUAUCCUCUGGAUCUACUGGGUUACCUCA,0.0902 ± 0.018
15,CUUAUCCUCUGGAUCUAUGGGUUACCUAA,0.0334 ± 0.0086
16,CUUAAGCUCAGGAUCUACUGCGUUACCUAA,0.0105 ± 0.0058
17,CUUAUCCUCUGGAUGUACUGCGUUACCUAA,0.0106 ± 0.0045
18,CUUAUCCUCUGGAUCUACUGGGUUAUCUAA,0.0884 ± 0.015
19,CUUAUCCACUGGAUCUACUGGGUUUCCUAA,0.123 ± 0.034
20,CUUAACCUCUGGACCUACUGGGUUACCUAA,0.0796 ± 0.023
21,CUUAUCCUCUGGAUCUACUGGGUUACCCUAA,0.132 ± 0.049
22,CUUAUCCUCUGGAUCUACUGGGUUUCCUAA,0.252 ± 0.072
23,CUUAUACUCUGGAUCUACUGGGUUACCUAA,0.0651 ± 0.014
24,CUUAUCCUCUGAAUCUACUGGGUUACCUAA,0.109 ± 0.023

row,Sequence,pre-steady-state target cleavage rate
1,CUUAUCCUCUGGAUACUACUGGGUUACCUAA,0.0816 ± 0.019
2,CUUAACCACUGCAUCUACUGGGUUACCUAA,0.0927 ± 0.018
3,CUUAUCCUCUGGAUCAACAGGGUUACCUAA,0.0724 ± 0.01
4,CUUAUCCUCUGGUAGUACUGGGUUACCUAA,0.103 ± 0.035
5,CUUAUCCCUCUGGAUCUACUGGGUUACCUAA,0.0911 ± 0.022
6,CUUAAGCUCUGGAUGUAGUGGGUUACCUAA,0.061 ± 0.011
7,CUUAUCCUCUGGCUCUACUGGGUUACCUAA,1.12 ± 0.3
8,CUUAACCUCUGGAUCUACUGGGUUUACCUAA,0.0817 ± 0.019
9,CUUAACCUCUGGAUCUACUGGGUUAGCUAA,0.112 ± 0.022
10,CUUAUCCUCUGGUCUACUGGGUUACCUAA,0.983 ± 0.34
11,CUUAUCCUCUGGAACUACUGGGUAACCUAA,0.0599 ± 0.022
12,CUUAUCCUCUGGAUCUACUGGGUUAUCCUAA,0.204 ± 0.046
13,CUUAUCCUCUGGAUCUACUGGGUUACCUAC [g2:g26:cont:t1C],0.105 ± 0.014
14,CUUAAGGACUGGAUCUAUUGGGUUACCUAA,0.0187 ± 0.0078
15,CUUAUCCUCUGGAUCUACUGGGUUCACCUAA,0.0872 ± 0.017
16,CUUAACCUCUGGAUCUUCUGGGUUACCUAA,0.0795 ± 0.017
17,CUUAAGGUCUGGAUCUACAGGGUUACCAAA,0.106 ± 0.017
18,CUUAACCUCUGGUUCUACUGGGUUUCCUAA,1.67 ± 0.98
19,CUUAACCUCUGGUUCUACUGGGUUACCUUA,0.3 ± 0.087
20,CUUAUCCUCUGGAUCUACUGGGUUCCUAA,0.239 ± 0.11
21,CUUAAGGAGACCUACUACUGUGGUUACCUAA,< 0.0001
22,CUUAAGGUCUGGACUCUACUGGGUUACCUAA,0.0367 ± 0.014
23,CUUAAGCUCUGGAUCAACUGGGUUACCUUA,0.0336 ± 0.011
24,CUUAAGCUCUCCUUCUACUGGGUUACCUAA,0.0472 ± 0.016

row,Sequence,pre-steady-state target cleavage rate
1,CUUAUCCUCUGGUUCUACUGGGUUACCUAA,0.469 ± 0.1
2,CUUAUCCUCUGGAUCUACUGGGUUACCUGA,0.838 ± 0.37
3,CUUAUCCUCUGGACUCUACUGGGUUACCUAA,0.0887 ± 0.019
4,CUUAACCUCUGGAUCUUCUGGGUUUCCUAA,0.243 ± 0.083
5,CUUAUCCUCUGGAACUACUGGGUUUCCUAA,1.1 ± 0.56
6,CUUAUCCUCUGGAUCUCUGGGUUACCUAA,0.0227 ± 0.01
7,CUUAUCCUCUGGGUCUACUGGGUUACCUAA,0.206 ± 0.035
8,CUUAACCUCUCGAUCUACUGGGUUACGUAA,0.052 ± 0.017
9,CUUAUCCUCUGGAGCUACUGGGUUACCUAA,0.238 ± 0.052
10,CUUAACCUCUGGAUCUCCUGGGUUACCUAA,0.213 ± 0.084
11,CUUAACCUCUGGAUCUCUGGGUUACCUAA,0.00889 ± 0.0054
12,CUUAAGGACUGCAUCUACAGGGUUACCUAA,0.0435 ± 0.015
13,CUUAACCACUGGUUCUACUGGGUUACCUAA,0.112 ± 0.019
14,CUUAUCCUCUGGAUCUGCUGGGUUACCUAA,0.0654 ± 0.015
15,CUUAAGCUCUGGAUCUUGUGGGUUACCUAA,0.00903 ± 0.0046
16,CUUAAGGACAGGAUCUACUGGGUUACCUAA,0.0192 ± 0.013
17,CUUAAGGUCUGGAUGUACUGGGAUACCUAA,0.0141 ± 0.01
18,CUUAUCCUCUGGAUCUACUGGGUGACCUAA,0.0696 ± 0.014
19,CUUAACCUCUGGUUCAACUGGGUUACCUAA,0.117 ± 0.035
20,CUUAAGGAGACCUAGAUGACGGUUACCGAA,< 0.0001
21,CUUAUCCUCUGGAUCUACUGGGUUACCUAA [g2:g26:cont:t1A],0.125 ± 0.023
22,CUUAAGCUCUGCAUCUACUGGGUUACGUAA,0.0499 ± 0.016
23,CUUAUCGUCUCGAUCUACUGGGUUACCUAA,0.0585 ± 0.014
